High-throughput results deposited in PubChem by several laboratories.
Cav3 T inh = Cav3.2 calcium influx blockers – cell-based, Fluo-4 calcium fluorescence, FDSS, MLSMR library, primary screen | 100,000 compounds, 4% hits | B-score at 10 µM | Cav3.2-expressing cells; hits give low values | Voltage-dependent T-type calcium channel subunit alpha-1H (Homo sapiens), O95180;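 active means single-dose well whose peak fluorescence ratio is a statistical outlier from its plate by either plate-standardised score or position-corrected B-score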
PTK2B oligo ant = antagonists of Pyk2 self-association, primary screen, Q293 cells, FERM NanoBiT luminescence, HTS; Protein-tyrosine kinase 2-beta (Homo sapiens), Q14289; hits give low values; z-score (the deposit names both 25 µM and 10 µM); 99,000 compounds, 0.83% hits; AID 1347419, 2020;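 active means Z-score of -3 or lower, scaled per plate to the spread of control and sample wells; inactive means z-score above -3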;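 further: negative z-score means lost luminescence so less FERM oligomerization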
CYP2C19 inhib = blockers of cytochrome P450 2C19 activity – biochemical, luminescence, ADME assay, primary screen. AID 778, 2007. P33261. CYP2C19 Supersomes, luciferin-H EGE luminescence, 30 min. inhibition, % at 5 µM. 96,000 compounds, 21% hits;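 active means CYP2C19 inhibition above a set limit at 5 µM in the primary screen, cut at about 50% in these data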;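 further: plate controls were negative control wells for no effect and 2.5 mM tranylcypromine positive control for full effect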
CYP2C9 activ = human CYP2C9 activators, primary screen, biochemical, luminescence; Cytochrome P450 2C9 (Homo sapiens), P11712; recombinant CYP2C9, luciferin-H conversion; hits give high values; factor 1 = untreated enzyme, 0 = blocked; activation factor at 5 µM; 96,000 compounds, 1.4% hits; AID 1024, 2008;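 active means activation factor of 2 or more for CYP2C9 at a 5 µM dose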;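 further: 0 = sulfaphenazole-blocked wells and 1 = vehicle-only wells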
Target sequence (P11712 whole entry, looked up): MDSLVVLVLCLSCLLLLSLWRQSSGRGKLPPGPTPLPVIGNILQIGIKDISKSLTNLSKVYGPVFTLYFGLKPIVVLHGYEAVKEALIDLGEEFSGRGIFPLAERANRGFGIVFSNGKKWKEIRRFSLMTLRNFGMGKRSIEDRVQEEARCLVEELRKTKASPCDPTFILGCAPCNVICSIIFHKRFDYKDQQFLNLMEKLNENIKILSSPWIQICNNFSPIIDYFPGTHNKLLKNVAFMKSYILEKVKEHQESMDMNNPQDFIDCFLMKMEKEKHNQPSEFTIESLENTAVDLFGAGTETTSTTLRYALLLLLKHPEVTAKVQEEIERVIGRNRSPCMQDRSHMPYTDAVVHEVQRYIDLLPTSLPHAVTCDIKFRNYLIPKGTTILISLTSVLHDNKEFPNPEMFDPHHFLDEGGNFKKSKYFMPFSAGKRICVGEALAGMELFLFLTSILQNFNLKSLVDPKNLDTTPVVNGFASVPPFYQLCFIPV
CYP2C19 activ = human CYP2C19 activators, primary screen, biochemical, luminescence; recombinant CYP2C19, luciferin-H EGE luminescence; hits give high values; 0 = fully inhibited enzyme, 1 = untreated enzyme; activation factor at 5 µM; 96,000 tested, under 10 active; AID 1025, 2008;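 active means activation factor of at least 2 at 5 µM in the primary screen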;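 further: 0 = wells with 2.5 mM tranylcypromine and 1 = vehicle-only wells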
CYP2C9 inh = blockers of cytochrome P450 2C9 activity – biochemical, luminescence, ADME assay, primary screen; P11712; CYP2C9 Supersomes, luciferin-H conversion; inhibition, % at 5 µM; 96,000 compounds, 20% hits; AID 777, 2007;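 active means blocking of liver enzyme CYP2C9 beyond about 50% at 5 µM, limit read from the data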
* hit, by the source's call; x = no result shown. Only some compounds are listed: those with a hit (about 27% of all), similar ones and a draw of the others.

SMILES	Cav3 T inh	PTK2B oligo ant	CYP2C19 inhib	CYP2C9 activ	CYP2C19 activ	CYP2C9 inh
O=C(O)c1cnc(-c2ccccc2)nc1Sc1ccccc1Cl	-6.4*	-1.1	-8	0.8	1.1	17
N#CCCn1c(C2CCCCC2)nc2ccccc21	1.5	0.43	-18	1.2	1.2	-17
COc1ccc(C(=O)NCCSCc2ccc(C)cc2)cc1	-5.6*	-1.5	55*	0.5	0.4	53*
O=C(Cc1ccc(-c2ccccc2)cc1)NCCN1CCOCC1	0.25	1.6	72*	0.6	0.3	42
Cc1ccc(-n2c(-c3ccc(Br)cc3)c[n+]3c2CCc2ccc4cccnc4c2-3)cc1	-1.6	-2.8	8	1.2	0.9	-22
Cn1c(=O)c(Oc2cc(Cl)cc(Cl)c2)nc2ccccc21	0.27	1.2	2	1	1	2
Clc1ccc(-n2cccc2/C=N/n2cnnc2)cc1	0.98	-0.85	57*	0.4	0.4	56*
CCn1c(C)cc(=S)c2ccccc21	0.23	0.69	4	1	1	1
CCOC(=O)Nc1cccc(Nc2ccccc2)c1	-1.2	-0.24	79*	0.2	0.2	75*
CCN(CC)S(=O)(=O)c1cccc(C(=O)N[C@H](C(=O)NCc2ccccc2F)C(C)C)c1	-0.35	1.3	20	0.2	0.8	85*
CCc1ccc(Nc2oc(C)cc(=O)c2C(C)=O)cc1	-0.14	0.14	3	0.9	1	12
CC1CCN(C(=O)COC(=O)c2cc(Cl)cc(Cl)c2N)CC1	0.18	0.16	46	2.3*	0.5	-133
COCCOC(=O)c1c(C)n(C)c2ccc(OC(=O)C3CC3)cc12	-0.014	1.4	25	0.7	0.8	30
CC(C)NC(=O)COC(=O)c1ccc(Oc2ccccc2)cc1	-0.41	1.7	18	0.8	0.8	23
Cc1noc2ncnc(Sc3ccc(Cl)cc3)c12	-0.037	0.24	79*	0.9	0.2	10
Cc1cc(C(=O)CSc2n[nH]c(-c3ccccc3F)n2)c(C)n1Cc1cccs1	-3.5	0.89	63*	0.1	0.4	92*
COc1ccc(OC)c(S(=O)(=O)N2CCC(C(=O)NCCc3ccc(OC)c(OC)c3)CC2)c1	1.4	0.09	61*	0.8	0.4	15
O=C(CSc1nnc(Cc2ccccc2)o1)Nc1ccc(Br)cn1	-0.12	1.5	33	1	0.7	-1
CCOC(=O)c1ccc(N2C(=O)C3C(C2=O)C(C(=O)c2ccc(Cl)cc2)N2CCCC32)cc1 (centres undefined)	x	0.16	22	0.8	0.8	16
Cc1cc(C)nc(SCC(=O)N2CCC(C(N)=O)CC2)n1	0.05	0.93	0	1	1	-3
Cc1ccc(C(=O)CSc2nnc(-c3ccccc3)o2)cc1	0.42	-0.35	x	x	x	x
CCOC(=O)c1c(N)n(CCOC(=O)c2cccs2)c2nc3ccccc3nc12	x	-1.1	85*	0.2	0.1	84*
CCOC(=O)N1CCN(C(=O)CSc2nc3c(cnn3-c3ccc(Cl)cc3)c(=O)[nH]2)CC1	0.89	x	-4	0.3	1	68*
O=c1c2ccsc2ncn1Cc1ccc(Cl)cc1	-0.87	-0.99	61*	0.5	0.4	54*
COc1ccc2[nH]c3c(N4CCC(O)(c5cccc(C(F)(F)F)c5)CC4)ncnc3c2c1	-2.3	-2.9	40	0.3	0.6	67*
SMILES	Cav3 T inh	PTK2B oligo ant	CYP2C19 inhib	CYP2C9 activ	CYP2C19 activ	CYP2C9 inh
O=C(Nc1ccc(Cl)c(Cl)c1)OCCNC(=O)c1cccc(Cl)c1	-0.27	0.91	2	0.6	1	41
CC(SCc1ccccc1)C(=O)NN=C1CCN(C)CC1 (centres undefined)	0.92	0.22	11	1.1	0.9	-9
CN1CCN(C(=O)CSc2nc(-c3cccs3)ccc2C#N)CC1	0.56	0.83	12	0.6	0.9	37
CCC(=O)Nc1nonc1-c1nc2ccccc2n1Cc1ccccc1	-0.64	-0.05	45	0.6	0.5	41
CN1C(=O)C2(Nc3ccccc3-c3nc4ccccc4n32)c2ccccc21 (centres undefined)	-0.44	-2.2	71*	0.4	0.3	64*
Cc1ccc2[nH]c(=O)c(CN(CCCO)S(=O)(=O)c3cccc4nsnc34)cc2c1	-2.7	1.1	46	0.1	0.5	88*
COc1ccc(C2SCC(=O)N2CCCN(C)C)cc1 (centres undefined)	0.41	0.29	-18	1	1.2	3
COc1ccc(-c2nnn(CCc3nn[nH]n3)n2)cc1	0.34	1.6	x	x	x	x
CCN(CC)CCNC(=O)c1cn(C)c2ccc(S(=O)(=O)N(C)C3CCCCC3)cc2c1=O	-0.56	x	-2	1	1	-3
CN(C)S(=O)(=O)N1CCC(Cc2ccccc2)CC1	-1.1	2.5	x	x	x	x
c1ccc(C(c2ccccc2)N2CCN(c3ccc4ccccc4n3)CC2)cc1	-2.1	0.18	-10	0.8	1.1	23
Cc1nnc(SCC(=O)N2CCC(c3noc4ccc(F)cc34)CC2)s1	1	-0.55	-2	0.6	1	37
COc1ccc(N2C(=O)CC(c3ccc(OC(C)C)cc3)C2=O)cc1 (centres undefined)	-1.5	x	-15	0.7	1.2	28
CCCc1nc(NCc2ccco2)c(C#N)c2c1COC(C)(C)C2	-0.72	-0.52	6	0.7	0.9	29
CCOc1cccc(NC(=O)C2CC(=O)NC(=Nc3ccccc3)S2)c1 (centres undefined)	-4.9*	-0.12	19	0.4	0.8	62*
O=C1c2ccccc2C(=O)N1CC(O)COCc1ccccc1 (centres undefined)	-0.057	-0.21	81*	1	0.2	-1
CN(Cc1nc(-c2ccccn2)no1)S(=O)(=O)c1ccc(Br)cc1	0.13	8.8	61*	0.4	0.4	61*
O=C(CCCCCNS(=O)(=O)c1ccc(Br)cc1)NCCN1CCOCC1	0.97	-0.23	-11	1	1.1	2
COc1ccc(Br)cc1C(=O)Nc1ccc(N2CCN(S(C)(=O)=O)CC2)cc1	0.28	-0.03	16	2*	0.8	-97
N#Cc1ccccc1CN1C(=O)S/C(=C/c2cccn2-c2ccc(C(=O)O)cc2)C1=O	2.8	-3.2*	2	0.8	1	22
COc1ccccc1NC(=O)Cn1cc(C#N)c2ccccc21	0.43	-0.53	36	0.7	0.6	34
